28 compounds from PubChem BioAssay (NCATS) can be followed below.

Inconclusive results are not listed. Values without a mark were called inactive. The source made the active and inactive calls. Calls follow the shape of the dose curve; as a rule, active = well fitted inhibition curve with a large enough effect; inconclusive = small, poorly fitted or top-dose-only effect; inactive = no such curve, though single readings can be large or run the other way.
Potency is read from the fitted curve at half-maximal effect.

The assay in a line: BET inhibitor-based combinations targeting novel dependencies in MECOM-rearranged (r) AML: MV-4-11 cell line (AID 2202233). Also: nearly all actives have a fitted effect of over 45% in size.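 As to viability, % of control: plate controls were DMSO for no effect and blank wells for full effect.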 To be noted: MV-4-11 AML viability, CellTiter-Glo luminescence, 48 h; series mostly up to 46 µM; viability, % of control: at the top concentration. Summed up:
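First, 500 cells per well were seeded; next, drugs were pinned as 11-point doses; then plates sat 48 hr in the incubator; finally CellTiter-Glo was added and luminescence read, with AUC and Z-AUC computed.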
(In general: Cellular ATP, detected with luciferase, serves as a proxy for viable cell number.)
`Cc1cc(C(C)(C)C)cc(C)c1CC1=NCCN1`: the Potency is 18.6 µM (active).
In the case of `Cc1cc(C)c(/C=C2\C(=O)Nc3ccccc32)[nH]1`, the Potency was 0.742 µM (active).
Regarding `NCCc1ccc(O)c(O)c1`, the Potency was 18.6 µM (active).
Consider `Clc1ccc(C(c2ccc(Cl)cc2)n2cc[n+](CC(OCc3ccc(Cl)cc3Cl)c3ccc(Cl)cc3Cl)c2)cc1` (stereo not drawn), for which the Potency was 8.33 µM (active).
In the case of `O=C1CCC(N2C(=O)c3ccccc3C2=O)C(=O)N1` (stereo not drawn), the “viability, % of control” value is 114%.
Turning to `NC(N)=NC(=O)c1nc(Cl)c(N)nc1N`, the Potency was 13.5 µM (active).
In the case of `OC(CCN1CCCCC1)(c1ccccc1)C1CC2C=CC1C2` (stereo not drawn), the Potency was 23.5 µM (active).
As to `Oc1ccc(/C=C/c2cc(O)cc(O)c2)cc1`, the Potency is 16.6 µM (active).
Consider `CS(=O)(=O)Nc1ccc([N+](=O)[O-])cc1Oc1ccccc1`, for which the “viability, % of control” value was 122%.
For the compound `Nc1nc2c(ncn2COCCO)c(=O)[nH]1`, the “viability, % of control” value was 112%.
With `O=C(c1ccc(OCCN2CCCCC2)cc1)c1c(-c2ccc(O)cc2)sc2cc(O)ccc12`, the Potency was 18.6 µM (active).
As for `C[C@H]1O[C@@H](n2cc(F)c(=O)[nH]c2=O)[C@H](O)[C@@H]1O`, the Potency was 13.2 µM (active).
Consider `NC12CC3CC(CC(C3)C1)C2`, for which the “viability, % of control” value was 106%.
In the case of `CC1COc2c(N3CCN(C)CC3)c(F)cc3c(=O)c(C(=O)O)cn1c23` (stereo not drawn), the “viability, % of control” value was 105%.
Take `CCN1CCCC1CNC(=O)c1cc(S(=O)(=O)CC)c(N)cc1OC` (stereo not drawn): the “viability, % of control” value was 129%.
`Cc1ccc(N(CC2=NCCN2)c2cccc(O)c2)cc1`: the Potency was 26.3 µM (active).
For `CCn1cc(C(=O)O)c(=O)c2cc(F)c(N3CCNC(C)C3)c(F)c21` (stereo not drawn), the “viability, % of control” value was 112% [at 15.6 µM].
As to `CC(C[N+](C)(C)C)OC(N)=O` (stereo not drawn), the “viability, % of control” value is 126%.
For the compound `CC(C)(Oc1ccc(C2CC2(Cl)Cl)cc1)C(=O)O` (stereo not drawn), the “viability, % of control” value is 112%.
Regarding `CN(C)CCC=C1c2ccccc2C=Cc2ccccc21`, the Potency is 20.9 µM (active).
As for `CC(C)c1ccc2c(c1)c(SC(C)(C)C)c(CC(C)(C)C(=O)O)n2Cc1ccc(Cl)cc1`, the Potency is 20.9 µM (active).
In the case of `CN[C@H](CC(C)C)C(=O)N[C@H]1C(=O)N[C@@H](CC(N)=O)C(=O)N[C@H]2C(=O)N[C@H]3C(=O)N[C@H](C(=O)N[C@H](C(=O)O)c4cc(O)cc(O)c4-c4cc3ccc4O)[C@H](O)c3ccc(c(Cl)c3)Oc3cc2cc(c3O[C@@H]2O[C@H](CO)[C@@H](O)[C@H](O)[C@H]2O[C@H]2C[C@](C)(N)[C@H](O)[C@H](C)O2)Oc2ccc(cc2Cl)[C@H]1O`, the “viability, % of control” value is 124% [at 15.6 µM].
In the case of `Oc1ccc2ccccc2c1SSc1c(O)ccc2ccccc12`, the Potency is 16.6 µM (active).
Still for that read-out and setting: the figure for `O=c1c(-c2ccc(O)cc2)coc2cc(O)cc(O)c12` is 34 µM (active).
In the case of `CC(=O)N1CCN(c2ccc(OC[C@H]3CO[C@](Cn4ccnc4)(c4ccc(Cl)cc4Cl)O3)cc2)CC1`, the “viability, % of control” value was 6.73%.
For `Cc1cnc(C(=O)NCCc2ccc(S(=O)(=O)NC(=O)NC3CCCCC3)cc2)cn1`, the “viability, % of control” value was 97%.
For `NCCCCNCCCN`, the Potency was 10.5 µM (active).
Consider `C1COC(NC(C2CC2)C2CC2)=N1`, for which the “viability, % of control” value is 133%.
